# Experimental data reported in PubChem BioAssay AID1578 (Sanford-Burnham Center for Chemical Genomics, 2009).
# Screen size: about 290,000 compounds; about 3,000 (1%) were called active. Cut-off read from the data, not from the text of the source: active = inhibition mostly above about 36% (no sharp cut-off); inactive = mostly below about 34%. The full list was thinned out, with actives kept by preference.
# Assay: NOD1 signaling inhibitors, primary screen, cell-based, luminescence, uHTS (AID 1578);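 note: HEK-293T reporter cells stimulated with the NOD1 agonist gamma-tri-DAP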
# Details: NOD1-driven NF-kB luciferase reporter cells, at 4 µM, active compounds read high
row,Structure (SMILES),inhibition
1,O=C(NCC1CCCO1)c1cc2c([nH]c3ccccc32)c(-c2cccc(Cl)c2)n1 (stereo not given),73.1% (active)
2,CCOC(=O)c1c(-c2ccc(C)cc2)csc1NC1=NS(=O)(=O)c2ccccc21,24% (inactive)
3,OCCC1CN(Cc2cccc(-c3ccco3)c2)CCN1Cc1ccsc1 (stereo not given),-17.2% (inactive)
4,CCCO/N=C1/C(=O)N(c2ccccc2)c2ccccc21,6.1% (inactive)
5,Cc1c(-c2ccccc2)sc2nc[nH]c(=S)c12,-35.9% (inactive)
6,Cc1cccc(N=N/C(=C\O)C(=O)c2cccs2)c1,27% (inactive)
7,Cc1nc2ccccn2c1-c1ccnc(SCc2ccc(Cl)cc2)n1,37.7% (active)
8,Cc1ccc2c(c1)N(CCCC(=O)NCCCN1CCCC1=O)C(=O)CO2,-14.9% (inactive)
9,O=C(Nc1ccc(NC(=O)c2ccccc2Cl)cc1)c1cccnc1,-48.1% (inactive)
10,Clc1ccc(C2Nc3ccccc3-n3cccc32)cc1 (stereo not given),-20.2% (inactive)
11,CC(CC(=O)c1cccs1)CC(=O)c1cccs1,-14.5% (inactive)
12,CCN(CC)c1ncnnc1-c1ccccc1,-22.1% (inactive)
13,NC(=O)COc1cccc(/C=N/NC(=O)c2ccc(-n3cccc3)cc2)c1,39.2% (active)
14,O=[N+]([O-])c1ccc(Nc2ccccc2)c2nonc12,-7.4% (inactive)
15,COc1cccc(/C=N/Nc2nc(N3CCCC3)nc(N3CCCC3)n2)c1O,29.2% (inactive)
16,O=C(c1ccc(Br)cc1)C(CN1CCOCC1)c1ccccc1 (stereo not given),5.4% (inactive)
17,Cc1cc(C)c2c(N)c(C(=O)Nc3nccs3)sc2n1,34.4% (inactive)
18,COc1ccc(C(=O)C2CCCN(Cc3ccc4nonc4c3)C2)c(OC)c1 (stereo not given),-21.3% (inactive)
19,Cc1cc(C)c(C(=O)NC2CCCc3c2cnn3-c2cccc(C)c2C)o1 (stereo not given),-10.7% (inactive)
20,O=C(Nc1ccc(NC(=O)c2cccs2)cc1)c1cccs1,-30.2% (inactive)
21,C=C1CCC[C@]2(C)C[C@H]3OC(=O)C(CN(C)CC(OC)OC)[C@H]3CC12 (stereo not given in full),-4.9% (inactive)
22,COc1ccccc1NC(=O)CCc1nnc2ccc(N3CCN(C)CC3)nn12,-20.3% (inactive)
23,COCCn1c(SCC(=O)Nc2ccccc2C(F)(F)F)nc2ccccc2c1=O,-11.7% (inactive)
24,Cc1nc2ccc(NC(=O)c3ccc(S(=O)(=O)N(C)c4ccccc4)cc3)cc2s1,17.6% (inactive)

row,Structure (SMILES),inhibition
1,Cc1cc(C)c(C#N)c(SCC(=O)c2ccc(Cl)cc2Cl)n1,68.6% (active)
2,CN(C)CCCN(Cc1ccccc1)C(=S)NCc1ccccc1,-3.5% (inactive)
3,Cc1ccccc1-c1nc(-c2ccccn2)no1,11.7% (inactive)
4,O=c1c2ccccc2ncn1-c1ccc2c(c1)OCCO2,26.3% (inactive)
5,CCOc1ccc(/C=C/c2nc(C#N)c(NCCCOC)o2)cc1,-11.6% (inactive)
6,COc1ccc(OC)c(C2=NS(=O)(=O)N(C)C(C(=O)N3CCC4(CC3)OCCO4)=C2)c1,-6.5% (inactive)
7,O=C(Nc1ccc(Cl)c(Cl)c1)Nc1nnc(-c2ccncc2)s1,-26.4% (inactive)
8,Cc1cc(C)c2c(N)c(C(=O)c3ccc(Cl)cc3Cl)sc2n1,81.7% (active)
9,CC(C)c1cccc(C(C)C)c1NC(=O)Cn1c(=O)cnc2ccccc21,-9.4% (inactive)
10,CC12CN3CC(C)(CN(C1)C3c1ccc(F)cc1)C2 (stereo not given),-30.5% (inactive)
11,c1ccc(OCc2nc3c4c(ncn3n2)-c2ccccc2CC42CCCC2)cc1,19.6% (inactive)
12,COc1ccc(/C=C/C(=O)C(C(N)=O)=C2SCCS2)cc1,-16.2% (inactive)
13,O=C(C1COc2ccccc2O1)N1CCc2ccccc2C1 (stereo not given),45.7% (active)
14,Cc1ccnc(N2CCN(C(=O)CSc3nc4ccccc4nc3N3CCC(C)CC3)CC2)c1,3.8% (inactive)
15,O=C(CN1CCCCC1)Nc1ccc(N2CCCCCC2)cc1,-21% (inactive)
16,O=C(O)c1ccc2c(=O)n3c(nc2c1)/C(=C/c1ccccc1Br)CC3,-85.4% (inactive)
17,Cc1nc(-c2ccc(NC(=O)c3ccco3)cc2)cs1,54.6% (active)
18,CSc1ccc(C(=O)C2CCCN(C(=O)c3ccc(C)nc3)C2)cc1 (stereo not given),-25.1% (inactive)
19,COc1ccc(C)cc1NC(=O)CSc1nnc(COc2ccc(C)cc2)n1Cc1ccco1,28.5% (inactive)
20,CC1(C)C(=O)CC[C@]2(C)C3C(=O)C=C4[C@H]5C[C@@](C)(C(=O)O)CC[C@]5(C)CC[C@]4(C)[C@]3(C)CC[C@@H]12 (stereo not given in full),-7.3% (inactive)
21,Cc1cc(C)c2nc(C(F)(F)F)c(C#N)c(N)c2c1,76.9% (active)
22,O=C1C2CCCN2C(c2ccc(F)cc2)N1c1cccc(Cl)c1 (stereo not given),-10.3% (inactive)
23,Brc1cccc(CN2CCCCCC2)c1,-23% (inactive)
24,Cc1ccc(NC(=O)c2sc(C)nc2C)c(C)c1,-0.8% (inactive)

row,Structure (SMILES),inhibition
1,Cc1cc(N/N=C/c2cccc([N+](=O)[O-])c2)nc(-n2nc(C)cc2C)n1,-14.5% (inactive)
2,CCOC(=O)C1=C(CC)Nc2ccccc2N=C1NC(=O)CCNC(C)=O,-28.2% (inactive)
3,COCc1cc(NCc2ccc(Cl)cc2)nc(C)n1,21% (inactive)
4,Cc1ccccc1-n1nc2c(c1NC(=O)C(C)C)CS(=O)(=O)C2,-6.5% (inactive)
5,O=C(COc1ccccc1)Nc1ccc(Cl)c(-c2nc3ncccc3o2)c1,-25.6% (inactive)
6,Cc1cccc(/N=C/c2c(C)[nH]n(-c3ccccc3)c2=O)n1,-8.3% (inactive)
7,O=C(O)c1cccc(NC(=S)NCc2ccccc2)c1,-23.1% (inactive)
8,CC(C)Oc1ccc(C(CC(=O)O)NC(=O)C2CCCCC2)cc1 (stereo not given),-11.6% (inactive)
9,Cc1cc(C)n(CC(=O)NCc2cc(-c3nn(C)c(=O)c4ccccc34)ccc2C)n1,-14% (inactive)
10,CC(=O)N1CCOc2cc(S(=O)(=O)N3CCN(c4ccccc4)CC3)c(Cl)cc21,-30.8% (inactive)
11,CC1(C)Oc2nc3ccccc3n2/C1=C\C#N,42% (active)
12,CN(Cc1nccn1C)C(=O)c1cc(COc2ccc3ncccc3c2)on1,-6.6% (inactive)
13,O=C(N/N=C/C(Cl)=C/c1ccc([N+](=O)[O-])cc1)C(=O)Nc1cccc(C(=O)O)c1,-14.1% (inactive)
14,NS(=O)(=O)c1cc(C(=O)N2CCNC(=O)C2)ccc1Cl,70.4% (active)
15,Cc1cccc(C)c1-n1nnnc1S(=O)(=O)Cc1ccccc1Cl,-16.2% (inactive)
16,COc1cc(/C=N/NC(=O)CCOc2ccccc2C)cc(Br)c1O,-26.7% (inactive)
17,CCC(=O)Nc1ccc(Cl)c(NC(=O)c2c(OC)cccc2OC)c1,7% (inactive)
18,COc1ccc(C(=O)CC(=O)c2ccc(OC)cc2)cc1,-23.3% (inactive)
19,COc1ccccc1NC(=O)CN1CCN(CC(=O)Nc2ccccc2Cl)CC1,-18.4% (inactive)
20,O=C1/C(=C\c2ccc3c(c2)OCO3)CCC/C1=C/c1ccc2c(c1)OCO2,-48% (inactive)
21,CCn1c(C)nc2cc(C(=O)n3cc(C(=O)c4cc(F)ccc4O)cn3)ccc21,23.8% (inactive)
22,CCOC(=O)N1CCN(C(=O)c2ccc(CSc3ccc(Cl)cc3)cc2)CC1,62.9% (active)
23,COc1ccc(OCc2ccc(C(=O)O)cc2)cc1,-70.3% (inactive)
24,CC(C)(C)NC(=S)N/N=C/c1cccnc1,-10.2% (inactive)

row,Structure (SMILES),inhibition
1,COc1ccc(OC)c(NC(=O)C2CCN(c3ncccn3)CC2)c1,-1.7% (inactive)
2,Cc1cc(=O)n(C)c2ccc(S(=O)(=O)N3CCOCC3)cc12,-9% (inactive)
3,COc1ccc(N2CCN(S(=O)(=O)c3ccc4c(c3)NC(=O)C(C)C(=O)N4)CC2)cc1 (stereo not given),-0.5% (inactive)
4,O=C(O)/C=C/c1ccc(-n2ccnc2)cc1,1.1% (inactive)
5,CC(C)N(c1ccccc1)c1ccc(NC(=O)CCl)cc1,95.4% (active)
6,CCC1CCC(C(=O)NC(C(=O)NCCN2CCOCC2)C(C)C)CC1 (stereo not given),-24.4% (inactive)
7,CC(=O)c1c(O)ccc2c(-c3ccccc3)cc(=O)oc12,13.4% (inactive)
8,N#CC(C#N)=C1C=CC=CN1/C(=C\c1ccco1)C(=O)c1ccc(Br)cc1,-10.9% (inactive)
9,Cc1ccc(/C=C2\SC(=S)N(CCC(=O)NNC(=O)c3ccccc3O)C2=O)cc1,-24.7% (inactive)
10,C/C(COc1ccccc1)=N\NC(=O)c1nnn(-c2nonc2N)c1CSc1ccccc1,-2.2% (inactive)
11,OCCCC1CCCN(Cc2cn[nH]c2-c2ccc(F)cc2F)C1 (stereo not given),75% (active)
12,O=C(O)c1ccc(N=Nc2c(-c3ccccc3)[nH]oc2=O)cc1,-2.7% (inactive)
13,CCC(=O)Nc1nc2nc(-c3ccccc3)cc(=O)n2[nH]1,0.3% (inactive)
14,C=CCN(c1ccccc1C(=O)O)S(=O)(=O)c1ccc(C)cc1,-26.8% (inactive)
15,CCCC(=O)C1=C(O)C(C(=O)OC)C(C)(C)CC1=NCCCCCC(=O)O (stereo not given),-12.1% (inactive)
16,O=C(c1cnn(C(=O)c2cccc(S(=O)(=O)N3CCOCC3)c2)c1)c1ccccc1O,9.5% (inactive)
17,Cc1nn(C)cc1CN(C)Cc1c(C(=O)N(C)Cc2ccccc2)nc2ccccn12,-20.3% (inactive)
18,NS(=O)(=O)c1ccc(NC(=S)NCc2ccc(Cl)cc2)cc1,4.1% (inactive)
19,FC(F)(F)c1cccc(-c2ccc(/C=N/Nc3nncc(-c4ccccc4)n3)o2)c1,-58.3% (inactive)
20,O=c1c(Cl)c(N2CCOCC2)cnn1-c1nc2ccccc2[nH]1,-19.5% (inactive)
21,O=c1cc(-c2c(F)c(F)c(F)c(F)c2F)oc2ccccc12,36.7% (inactive)
22,Cc1c(Cl)c(C(=O)N2CCCc3ccccc32)nn1C,0.6% (inactive)
23,O=C(CCl)c1ccc2c(c1)CCN2C(=O)C1CC1,76.4% (active)
